Binding response (% of control) data for 76 compounds are collected here from PubChem BioAssay AID1529 (NMMLSC, 2009).

The campaign covered roughly 290,000 compounds. About 4,200 (1.4%) were called active.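 Rule for the calls: active = binding response more than 3 SD above or below the average of its plate-row segment, actives on both sides; inconclusive = wells at one plate position flagged as instrument error; inactive = the rest.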 What follows is part of a selection rich in actives, with near analogues and random picks from the rest.

For the test, the target named is Mitogen-activated protein kinase kinase kinase 3 (Homo sapiens) (UniProt Q99759). The experiment in a line: compounds raising or lowering MEK5 association with MEKK3 PB1 – biochemical, wildtype MEKK3, multiplex bead flow cytometry, Alexa488-MEK5, primary screen (AID 1529).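 Note: Alexa488 bead fluorescence after subtracting the streptavidin-only scavenger bead signal.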 The following applies: bead-based flow cytometry, Alexa488-MEK5 binding to MEKK3; at 10 µM; actives lie on both sides; 0 = blocked by unlabeled MEK5, 100 = vehicle.
Sequence of Mitogen-activated protein kinase kinase kinase 3 (Homo sapiens) (Q99759 whole entry, looked up): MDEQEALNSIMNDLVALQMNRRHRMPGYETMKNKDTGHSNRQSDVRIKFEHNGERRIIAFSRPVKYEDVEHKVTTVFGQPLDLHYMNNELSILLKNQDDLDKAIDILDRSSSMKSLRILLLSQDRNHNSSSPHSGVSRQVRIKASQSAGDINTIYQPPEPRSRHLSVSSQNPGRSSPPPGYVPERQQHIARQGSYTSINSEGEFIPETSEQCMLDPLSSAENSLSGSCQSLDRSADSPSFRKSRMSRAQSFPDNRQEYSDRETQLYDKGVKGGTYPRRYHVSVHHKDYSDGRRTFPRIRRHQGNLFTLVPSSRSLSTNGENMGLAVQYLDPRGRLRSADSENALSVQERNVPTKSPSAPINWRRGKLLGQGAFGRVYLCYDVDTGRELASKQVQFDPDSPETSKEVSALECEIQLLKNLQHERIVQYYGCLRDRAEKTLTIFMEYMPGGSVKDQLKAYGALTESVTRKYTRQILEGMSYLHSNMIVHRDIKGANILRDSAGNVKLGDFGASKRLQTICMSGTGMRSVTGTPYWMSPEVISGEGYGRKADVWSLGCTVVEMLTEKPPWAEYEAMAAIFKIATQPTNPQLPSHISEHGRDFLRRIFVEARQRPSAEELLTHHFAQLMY
On to `CC1CN(CC(=O)NC(C)c2ccccc2)CC(C)O1` (stereo unspecified), for which the binding response (% of control) is 101% (inactive).

With `CN(C)c1ccc(NC(=O)CN2C3CCCC2CC(NC(=O)c2ccccc2)C3)cc1` (stereo unspecified), the binding response (% of control) was 104% (inactive). Turning to `C#CCOCCOCCOCCNc1nc(N2CCN(C(=O)C([C@@H](C)CC)n3cc(C(N)COC(=O)C(F)(F)F)nn3)CC2)nc(N2CCN(C(=O)[C@H](Cc3ccc(O)cc3)n3cc(C(N)[C@H](C)CC)nn3)CC2)n1` (stereo partly specified), the binding response (% of control) is 104% (inactive). Regarding `CCC(=O)N1CCN(c2ccccc2NC(=O)COc2cccc(C)c2C)CC1`, the binding response (% of control) was 102% (inactive). The result for `C#CC(C)(C)NC(=O)CSc1nc2c(c(=O)n(C)c(=O)n2C)n1CCCC` reads 108% (inactive); that for `CCCCCC(O)(CCN1CCCCC1)c1ccccc1` (stereo unspecified), 104% (inactive). `COC(C[C@@H](O)C[C@@H](O)[C@H](C)OCc1ccccc1)OC`: the binding response (% of control) was 101% (inactive). In the case of `OCc1ccc(OCCCOc2cccc3cccnc23)cc1`, the binding response (% of control) was 106% (inactive).

For `Cc1noc(C)c1S(=O)(=O)Nc1ccc(C(=O)O)cc1`, the binding response (% of control) is 98% (inactive). For `CCCCN1C(=O)/C(=C(/C#N)C(N)=O)c2ccccc21`, the binding response (% of control) was 146% (active). For the compound `CCOc1cc(C(=O)OCC(=O)Nc2cccc(C)c2)ccc1OCC(=O)N1CCOCC1`, the binding response (% of control) is 137% (active).

Take `CCn1cc(CN2CCC(C(=O)Nc3cccc(-c4cccc(Cl)c4)c3)CC2)c(C)n1`: the binding response (% of control) is 107% (inactive).

With `COc1ccc(C(=O)NC(=S)N2CCCCC2c2cccnc2)cc1OC` (stereo unspecified), the binding response (% of control) was 98% (inactive).

Take `O=C(CCN1CCN(C/C=C/c2ccccc2)CC1)Nc1ccccc1Cl`: the binding response (% of control) is 104% (inactive).

With `CCOC(=O)N1CCN(CCC(=O)Nc2cc(OC)ccc2OC)CC1`, the binding response (% of control) was 96% (inactive). Consider `COc1ccc(C(=O)NCC(=O)N/N=C/c2ccc([N+](=O)[O-])o2)cc1OC`, for which the binding response (% of control) is 133% (active). As for `COC(=O)c1c(NC(=O)c2ccccc2F)sc2c1C(C(=O)OC)CC2` (stereo unspecified), the binding response (% of control) was 98% (inactive). The figure for `COc1ccc(C(=O)NC(=S)NC2CCCCC2)cc1` is 106% (inactive). Consider `O=C(CCNS(=O)(=O)c1cccs1)N1CCN(c2ccc(F)cc2)CC1`, for which the binding response (% of control) is 102% (inactive). The figure for `O=c1[nH]snc1-c1c(Cl)cccc1Cl` is 105% (inactive); for `O=C(Cc1cccs1)N/N=C/c1ccc(OCc2ccccc2)cc1` it is 129% (active). The figure for `O=c1cc(N2CCN(Cc3ccccc3)CC2)c(-c2ccccc2)n[nH]1` is 101% (inactive). In the case of `C=C(C)CNC(=O)c1ccc(OC2CCN(C(=O)COC)CC2)cc1`, the binding response (% of control) was 105% (inactive). On to `O=C(Nc1ccccc1N1CCN(C(=O)c2ccccc2)CC1)c1ccco1`, for which the binding response (% of control) is 100% (inactive).

Regarding `CC(=O)Nc1ccc(Oc2ccc3c(c2)C(=O)NC3=O)cc1`, the binding response (% of control) is 105% (inactive). Consider `CCC(C)[C@H](NC(=O)N1c2ccccc2NC(=O)[C@@H]1C(C)C)C(=O)N[C@@H](Cc1ccccc1)C(=O)O` (stereo partly specified), for which the binding response (% of control) is 101% (inactive).

Turning to `CCCCn1c(SCC(=O)NCCc2ccc(OC)c(OC)c2)nc2c1c(=O)n(C)c(=O)n2C`, the binding response (% of control) is 0% [inhibitor] (active). The result for `COc1ccc(-c2[nH]ncc2CN(C)Cc2cccnc2)c(F)c1` reads 108% (inactive). Consider `Cc1cccc(N2CCN(S(=O)(=O)c3ccc(-c4cc(C)no4)s3)CC2C)c1` (stereo unspecified), for which the binding response (% of control) was 97% (inactive).

In the case of `O=C(CCCOc1ccccc1)Nc1cccc(C(=O)O)c1`, the binding response (% of control) was 106% (inactive). For the compound `O=C(O)/C(=C/c1cccnc1)NC(=O)c1ccccc1`, the binding response (% of control) is 156% (active). For the compound `O=[N+]([O-])c1ccccc1/C=C/CN1CCC(O)CC1`, the binding response (% of control) is 105% (inactive). The result for `Cc1ccc(-c2nnc(CN3CCN(C)CC3)o2)cc1` reads 112% (inactive); that for `CC(C)CC(=O)Nc1ccc(Cc2ccncc2)cc1`, 104% (inactive).

With `O=C(NCCCN1CCCCC1)C1CCCN(c2ncnc3c2nc2n3CCCCC2)C1` (stereo unspecified), the binding response (% of control) was 94% (inactive).

In the case of `COCc1ccc(C(=O)NC2CC(C)(C)Cc3c2cnn3-c2ccc(C)cc2)o1` (stereo unspecified), the binding response (% of control) is 97% (inactive). The result for `O=Cc1ccc(Oc2cccc(C(F)(F)F)c2)nc1` reads 98% (inactive). Regarding `CN1CCN(C(=O)c2ccccc2NC(=O)COc2ccccc2Cl)CC1`, the binding response (% of control) is 101% (inactive). As for `CCOc1ccc(Nc2nc(Cl)nc(N3CCN(c4ccc(OC)cc4)CC3)n2)cc1`, the binding response (% of control) is 103% (inactive).

As to `CCOC(=O)N1CCN(C(=O)Cn2cnc3ccccc3c2=O)CC1`, the binding response (% of control) was 99% (inactive).

Turning to `C=CCN1CN(S(=O)(=O)c2ccc(OC)cc2)c2nc3ccccc3nc21`, the binding response (% of control) is 100% (inactive). For `CC(=O)c1c(C)oc2ccc(NS(=O)(=O)c3ccccc3)cc12`, the binding response (% of control) was 101% (inactive). On to `COc1cccc(NC(=S)N(Cc2ccc(C)cc2)Cc2ccccn2)c1`, for which the binding response (% of control) is 104% (inactive). The result for `O=C(COC(=O)CNC(=O)c1ccco1)Nc1ccc(F)cc1` reads 65% [inhibitor] (active). The figure for `COc1ccc(C(=O)Cc2cnn(-c3ccccc3)c2)c(O)c1` is 101% (inactive); for `COc1ccccc1NC(=S)N1CCN(C(c2ccccc2)c2ccccc2)CC1` it is 102% (inactive); for `COc1ccc(CNC(=O)CN(Cc2ccccc2Cl)C(=O)c2csnn2)cc1` it is 104% (inactive). In the case of `CCCCCc1c(C)nc(N2CCN(Cc3ccc4c(c3)OCO4)CC2)[nH]c1=O`, the binding response (% of control) is 98% (inactive).

Consider `Cc1csc(NC(=O)CSc2nnc(-c3cccnc3)o2)n1`, for which the binding response (% of control) was 99% (inactive). `O=S(=O)(c1ccccc1)c1nc(Cc2ccccc2)oc1N1CCOCC1`: the binding response (% of control) was 98% (inactive). For `O=C(NCCC1=CCCCC1)c1ccc(Cl)c([N+](=O)[O-])c1`, the binding response (% of control) was 153% (active).

`O=C(Nc1ccc2c(c1)CCC2)c1ccc(Br)s1`: the binding response (% of control) is 86% (inactive).

For `COc1cc(CNCc2ccc3c(c2)OCO3)c([N+](=O)[O-])cc1OC`, the binding response (% of control) is 95% (inactive). Consider `CC(=O)N(C)c1ccc(NC(=O)C(F)(F)F)cc1`, for which the binding response (% of control) was 2% [inhibitor] (active). On to `c1ccc(CCc2nc(-c3ccncc3)no2)cc1`, for which the binding response (% of control) was 105% (inactive). Turning to `O=C(Cc1cc(=O)[nH][nH]1)N/N=C/c1ccccc1[N+](=O)[O-]`, the binding response (% of control) was 121% (inactive). As for `CCC(=O)N1c2ccccc2NC2=C(C(=O)CCC2)C1c1ccco1` (stereo unspecified), the binding response (% of control) is 94% (inactive). On to `CCOCCCNC(=O)c1ccc(CS(=O)(=O)c2cccc(C(F)(F)F)c2)o1`, for which the binding response (% of control) was 101% (inactive). For `CCNC(=O)c1cnn(-c2ccccc2)c1-c1ccccc1`, the binding response (% of control) is 103% (inactive).

As to `CCCc1nc2c(c(=O)c3ccccc3n2C)c(=O)n1-c1cc(C)cc(C)c1`, the binding response (% of control) is 101% (inactive).

As to `Nc1ccccc1Sc1ccc(C(F)(F)F)cc1[N+](=O)[O-]`, the binding response (% of control) was 107% (inactive). As for `COc1ccc(/C=C/C(=O)OCC(=O)Nc2cccc(Oc3ccccc3)c2)c(OC)c1`, the binding response (% of control) is 106% (inactive).

Turning to `CCc1nc2nc(C)c(NS(=O)(=O)c3ccc4c(c3)CCCC4)c(=O)n2[nH]1`, the binding response (% of control) is 101% (inactive). The result for `c1ccc(-n2nnnc2-c2cccnc2)cc1` reads 108% (inactive); that for `Cc1cccc(NC(=O)CN2C(=O)c3ccccc3C2=O)c1C`, 110% (inactive); that for `O=C(Nc1cccc(NC(=O)c2cccc(F)c2)c1)c1ccccc1`, 101% (inactive). Turning to `Cc1nn(-c2ccccc2)c(C)c1NC(=O)COc1ccc(Cl)cc1Cl`, the binding response (% of control) was 104% (inactive). Regarding `CCOc1cc(NC(=S)NCc2ccco2)c(OCC)cc1NC(=O)c1ccco1`, the binding response (% of control) was 105% (inactive). Take `COCCN1C=C2C(=O)C(C)(OC(=O)C3CCCC3)C(=O)C=C2C=C1c1ccsc1` (stereo unspecified): the binding response (% of control) was 133% (active). With `N#C/C(=C/c1ccc(N2CCOCC2)o1)C(=O)N1CCOCC1`, the binding response (% of control) was 94% (inactive). `CCCn1nnnc1NCc1ccc(OC)cc1`: the binding response (% of control) is 111% (inactive). For `O=C(CCCO)N/N=C/c1cc(Br)ccc1O`, the binding response (% of control) was 129% (active).

Consider `O=C(O)c1cccnc1NC1CCCC1`, for which the binding response (% of control) is 80% [inhibitor] (active). For `COC(=O)c1cccc(N(CC(=O)NCC2CCCO2)C(=O)CCC(=O)Nc2cc(C)on2)c1` (stereo unspecified), the binding response (% of control) is 103% (inactive). On to `CC(=O)Nc1ccc(NC(=S)NC(=O)c2ccc([N+](=O)[O-])c(C)c2)cc1`, for which the binding response (% of control) is 97% (inactive). Take `O=C(NCc1ccccn1)c1c(O)c2c([nH]c1=O)CCCC2`: the binding response (% of control) was 107% (inactive).
